The panel holds about 79,000 compounds, 15% with a hit somewhere; the sample as a whole holds those more often. A number with no mark means an inactive call. The source made the active and inactive calls. Cut-off read from the data, not from the text of the source: active = growth inhibition above about 70%; inactive = the rest.
What was measured:
[1] = NCI Yeast Anticancer Drug Screen. Data for the rad50 strain (AID 155);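 note: 0% = growth of vehicle-only cultures of the same strain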; conditions: S. cerevisiae rad50 strain growth inhibition; at 50.0 µM; stronger effect = higher value
Summary of the method: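 Yeast carrying a defined DNA repair defect were exposed to test compounds, and growth was compared with vehicle-treated controls to give percent inhibition.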

[2] = NCI Yeast Anticancer Drug Screen. Data for the mec2-1 strain (AID 157); conditions: S. cerevisiae mec2-1 strain, at 50.0 µM, stronger effect = higher value
Summary of the method: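 Cells of the genetically defined mec2-1 yeast strain are incubated with test compound. Inhibition of growth is calculated against vehicle-treated controls.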

[3] = NCI Yeast Anticancer Drug Screen. Data for the sgs1 mgt1 strain (AID 161);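 note: 0% = growth of cultures given vehicle only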; conditions: S. cerevisiae sgs1 mgt1 strain, at 50.0 µM, stronger effect = higher value
Summary of the method: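 Inhibition of yeast growth, normalised to vehicle-treated controls, is reported for a strain bearing genetic alterations in DNA damage repair.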

[4] = NCI Yeast Anticancer Drug Screen. Data for the cln2 rad14 strain (AID 165);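 note: 0% = growth equal to vehicle treated cultures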; conditions: S. cerevisiae cln2 rad14 strain, at 50.0 µM, stronger effect = higher value
Summary of the method: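 The screen exposed genetically defined yeast (cln2 rad14) to test compounds and scored growth inhibition relative to vehicle-treated controls.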

[5] = NCI Yeast Anticancer Drug Screen. Data for the bub3 strain (AID 167); conditions: S. cerevisiae bub3 mutant strain, at 50.0 µM, stronger effect = higher value
Summary of the method: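 Compounds were applied to a genetically altered yeast strain carrying a cell-cycle control defect. Growth inhibition was scored against vehicle-treated controls.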

[6] = NCI Yeast Anticancer Drug Screen. Data for the mlh1 rad18 strain (AID 175); conditions: S. cerevisiae mlh1 rad18 strain growth inhibition; at 50.0 µM; stronger effect = higher value
Summary of the method: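 Compound-treated yeast growth, normalised to vehicle controls. Strain bears defined DNA repair mutations.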

SMILES	growth inhibition [1]	growth inhibition [2] [%]	growth inhibition [3] [%]	growth inhibition [4] [%]	growth inhibition [5] [%]	growth inhibition [6] [%]
CSc1nc(N(C)C)c2[nH]c(C)nc2n1	7.2%	9.5	-6.55	36.6	10.6	31.6
OCC1NCC(O)C(O)C1O (configuration not stated)	-6.6%	-11.6	-14.4	2.3	-8.3	7.25
CCCCCOC(=S)S.[Ag]	-5.65%	-15.2	-1.55	13.2	-16.2	-8.4
Cc1ccc(N2CCN(c3ccc(C)cc3)C2=C2N(c3ccc(C)cc3)CCN2c2ccc(C)cc2)cc1	78.5% (active)	20.4	56.5	34.1	37.1	19.6
COc1ccc(-c2nnc(-c3nsc4ccccc34)o2)cc1	-12.8%	-31.9	-21.5	-2.5	18.5	-14.1
N#Cc1c(Br)n(C2OC(CO)C(O)C2O)c2ncncc12 (configuration not stated)	1.5%	7.5	1.55	-0.05	4.7	2.7
Cc1cc(-c2ccccc2)nc(Nc2cc3ccccc3[nH]2)n1	-8.6%	13.2	-17.6	0.05	-4.25	0.4
CCN(CC)CCOC(=O)c1c(C)cc(C)cc1C	-6.3%	-9.4	4.9	-41.5	-15.6	-7.9
Oc1cccc(N=Cc2ccccc2O)c1	4.3%	-4.85	0.15	-18.8	-5.15	0.15
Nc1cccc2ccc(Cl)nc12	37.9%	19.4	14.2	9.7	16.3	-5
CC(C)(C)CC(C)(C)N1CNC(=S)NC1	19%	-1.95	18.3	10.8	21.8	16.8
CC1=NC(C(N)=O)C(=O)N1 (configuration not stated)	-35%	-23.4	-15.3	-30.4	-8.8	-0.65
CCCC(=O)OCC1OC2OC(C)(C)OC2C2OC(C)(C)OC12 (configuration not stated)	-4.45%	-2.55	10.8	8.55	15.8	-6.25
O=C(O)c1nn(-c2ccccc2)c2c1CSc1ccccc1-2	35.5%	34.2	25.6	27.2	16.9	13.2
C=CCOC(=O)CCC(=O)OCC=C	3.45%	6.2	-4.65	-15.4	5.8	-4.35
CC1(C)CC(=O)C(/C=N/C(N)=S)=C(O)C1	-20.3%	-52.1	-13.8	6.2	-0.85	-31.6
COC1(c2ccc(C)cc2)c2cccc3cccc(c23)C1(O)c1ccc(C)cc1 (configuration not stated)	18.6%	15.6	12	21.6	-4.15	9.9
COC(=O)c1nc(NN)[nH]c(=O)c1CCCCCc1c(C(=O)OC)[nH]c(NN)cc1=O	-35.4%	-6.65	-14.1	14.9	-18.1	-8.85
O=NC1CCCCC1Cl (configuration not stated)	3%	-4.15	4.6	-4.45	7.05	2.55
COc1cc([C@@H]2c3cc4c(cc3[C@H](OC3OC5COC(C(C)C)OC5C(O)C3O)C3COC(=O)[C@@H]32)OCO4)cc(OC)c1OC (some centres not stated)	11.6%	46.7	31	3.2	9.25	-41.8
CCCc1nc(NC#N)nc(C(=O)NC23CC4CC(CC(C4)C2)C3)c1C	-8.2%	-13.2	7.4	8.4	-7.2	-9.35

SMILES	growth inhibition [1]	growth inhibition [2] [%]	growth inhibition [3] [%]	growth inhibition [4] [%]	growth inhibition [5] [%]	growth inhibition [6] [%]
COC(=O)C1(Cc2ccc3c(c2)CCC3)Cc2ccccc2C1	-9.5%	-25.5	-6.1	5.2	29.9	-9.2
CC(C)SSC(=O)N1CCCC1C(=O)O (configuration not stated)	-1.6%	3.05	-5.45	-30.9	-1	-1.7
CCOC(=O)/C=C1\CCC(C)n2c1nccc2=O (configuration not stated)	-14.1%	4.8	-6	-7.5	14.5	14.3
COc1ccc(NC(=O)Oc2ccccc2C(N)=O)c(Cl)c1	-2.05%	10.8	3.65	4.6	18.4	9.75
Cc1ccc(C(=O)NCCN2CCCC2)c([N+](=O)[O-])c1OCc1ccccc1	6.15%	-20	4.8	-22.9	-4.85	-5.8
CO/C(N)=C(\C#N)N=Cc1ccco1	-21.4%	-22.4	-4.65	11.8	-4.55	9.3
c1ccc(B2O[C@H]3CCCC[C@@H]3O2)cc1	2.15%	13.9	-1.3	12.8	1.25	21.4
CCOC(=O)/C(C#N)=C/c1cc(Br)c(O)c(OC)c1	-12.3%	-22	25.4	-0.8	6.25	10.8
CC(CN1CCCC1)(Oc1ccccc1)C(=O)c1ccccc1 (configuration not stated)	16.6%	-0.45	15.1	7.8	10.1	2.45
CC(C)(C)OC(=O)C1C(=O)CC(c2ccccc2)C1c1ccccc1 (configuration not stated)	-3.05%	-3	1.25	-7.8	-5.7	-1.9
O=C1C=CC(=O)N1Cc1ccco1	-3.7%	-16.8	5.9	8.5	10.1	-16.6
CC(C)CCc1ccc2ccc3cccc4ccc1c2c34	-17.6%	3.55	-1.15	-26.3	-0.85	-8.1
O=C1CSC(=S)N1N1C(=O)CSC1=S	-24.8%	-7.8	-21.5	-12.3	5.55	-12.4
COc1ccc(CN=CN/C(C#N)=C(\N)C#N)cc1OC	-21.2%	-49.8	-28.6	6.55	4.35	-23.6
CC(C)C/C(CC(=O)CCC(=O)Nc1ccccc1[N+](=O)[O-])=N\NC(=O)c1cc2ccccc2cc1O	17.8%	24.1	-11.8	26.2	9.8	29.9
COc1cc(-c2ccccc2)c(OC)cc1CCl	4.05%	2.95	17.8	6	13.7	20
O=C(NCN1CCOCC1)Nc1ccccc1	8%	0.6	-1.65	-24.2	-6.55	2.05
CC(=O)CCCCO	-6.8%	-2.5	10.8	-8.55	2.8	-18.1
NC(=O)N1CCCC1	-1.65%	13.1	-3.7	7.7	9.45	2.15
Cc1ccc(NC(=S)NCCc2ccccn2)cc1C	29.2%	13.8	28.9	1.45	21.3	21.6
CCOC(=O)N(CCCl)C(=O)C(C)C	-21.6%	-39.1	-10.6	24.8	-25.2	-11.1
